Out of some 290,000 compounds screened, about 3,000 (1%) were called active. No stated cut-off is given here; in the data, active means inhibition mostly above about 36% (no sharp cut-off); inactive means mostly below about 34%. What follows is part of a selection rich in actives, with near analogues and random picks from the rest.
assay: NOD1 signaling inhibitors, primary screen, cell-based, luminescence, uHTS (AID 1578); conditions: NOD1-driven NF-kB luciferase reporter cells, at 4 µM, stronger effect = higher value;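 further: HEK-293T reporter cells stimulated with the NOD1 agonist gamma-tri-DAP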

inhibition, active:
c1ccc(-c2ccc(-c3nc(-c4ccccn4)no3)cc2)cc1 99.9%, CCCn1nc([N+](=O)[O-])c(C(C#N)c2nc3ccccc3o2)c(Cl)c1=O (stereo not given) 80.5%, CCn1c(C)nc2cc(NC(=O)Nc3cccc(C(C)=O)c3)ccc21 27.9%, CC(C)(C)c1ccc(N/N=C(\C#N)S(=O)(=O)C(C)(C)C)cc1 41%, C=CCNC(=S)N/N=C/c1ccc(C(F)(F)F)cc1 52.7%, O=C1/C(=C/c2ccccc2[N+](=O)[O-])COc2ccccc21 47.1%, O=C1CC(c2ccccc2)=NN1c1nc(-c2ccccc2)cs1 65.7%, CSCCC(NC(=O)c1cccc(C)c1)C(=O)Nc1sccc1C(N)=O (stereo not given) 68.6%, O=C(NNC1=Nc2cccc3cccc1c23)c1ccc(Br)cc1 85.4%

inhibition, inactive:
CCOC(=O)C1(Nc2nccs2)Sc2ccccc2NC1=O (stereo not given) 24.1%, COC(=O)Cc1csc(NC(=O)CSc2nnc3ccccn23)n1 -22.5%, CN(C)CCCC(=O)c1ccc2c(c1)OCO2 -10.8%, CCCCc1c(C)c(C#N)c2nc3ccccc3n2c1NCCN(C)C -4.5%, c1ccc(C2[C@H]3CN(Cc4cccnc4)[C@H](c4ccccc4)C34CC2(c2ccccc2)C4)cc1 (stereo not given in full) -5.1%, CC(=O)N(c1ccc(Cl)cc1)c1cn(C(C)=O)c2ccccc12 -16.5%, Brc1ccc(/C=N/Nc2ccc3ccccc3n2)cc1 -39.3%, Cc1cccc(CN2CCc3c([nH]c4ccccc34)C2)c1 -0.6%, COc1ccc(-c2nc(N3CCCC3)[nH]c(=O)c2C#N)cc1 -42.4%, COc1cccc(NS(=O)(=O)c2cc3c(cc2C)N(C)CCO3)c1 -2.7%, COc1ccc(C(=O)CSc2n[nH]c(N)n2)cc1 -10%, CC1CCCCC1NC(=O)CCn1ccc2cc(S(=O)(=O)N3CCCC3)ccc21 (stereo not given) 13.3%, CCOC(=O)c1cnc2ccc(OC)cc2c1NCc1ccccc1 3.2%, COc1ccc(O)c(CN2CCC(n3nccc3NC(=O)CCOc3ccccc3)CC2)c1 -1.2%, CCOC(=O)c1c(/N=C/c2cc([N+](=O)[O-])ccc2O)sc(C)c1C -20.3%, CCN(C(=O)c1c(-c2ccccc2Cl)noc1C)C1CCCCC1 -10.1%, CCOc1ncccc1C(=O)Nc1nnc(C)s1 -28.7%, CC(NC(=O)CSc1ncn[nH]1)c1ccc(Cl)cc1Cl (stereo not given) -18%, CN(Cc1ccccc1)S(=O)(=O)c1nnc(NC(=O)c2ccccc2)s1 1.1%, Cc1ccc(OCC(=O)NCCN2CCOCC2)cc1C -3.4%, CNC(=S)N(CCc1c(C)[nH]c2ccc(C)cc12)Cc1cccnc1 -9%, COc1ccc2nc(N3CCCCC3)c(C#N)cc2c1 -123%, O=C(c1cc(-c2ccc(Cl)cc2)n[nH]1)N1CCN(C(=O)c2ccco2)CC1 13.4%, Cc1cc(C)cc(N(C(=O)c2csnn2)C(C(=O)NC(C)(C)C)c2cccs2)c1 (stereo not given) 10.5%, CC(=O)Nc1ccc(S(=O)(=O)N(C)c2ccccc2)cc1 -12.7%, COc1ccc(NC(=O)CCCn2cnc3ccccc3c2=O)cc1 9%, CCc1ccc(OCc2nnc(SCCN3CCOCC3)n2CC)cc1 -13.7%, C=CCOc1c(Br)cc(/C=C2\SC(=Nc3ccccc3)NC2=O)cc1OC -29.6%, Cc1ccc(OCC(=O)NNc2c3ccccc3nc3ccccc23)cc1 52.5%, Cc1ccc(NC(=O)CSc2nnc(C)n2CC2CCCO2)cc1 (stereo not given) -27.7%, CCN1CCS/C1=C/C=C/C1=[N+](CC)CCS1 14%, CCOC(=O)c1ccccc1NC(=O)c1c(F)c(F)c(F)c(F)c1F -18.5%, COc1cc(/C=C/C(=O)N2C(=O)c3cccc(N)c3C2=O)cc(OC)c1OC 17.4%, Cc1nsc(Nc2ccccc2)c1C#N 16.5%, CNc1ccc(/C=C(\C#N)c2ccccn2)cc1[N+](=O)[O-] -34.3%, COc1cc(NC(=O)COc2ccc(-n3ccnc3)cc2)cc(OC)c1 39.3%, Cc1ccc(C)c2c1sc(=NC(=O)CN1C(=O)CCC1=O)n2C 1.3%, CC(Sc1nc(N)c(NC(=O)c2ccc(Br)o2)c(=O)[nH]1)C(=O)O (stereo not given) -18.7%, CC(=O)c1c(C)n(-c2cccc(Cl)c2)c2ccc(O)cc12 -4.6%, Cc1cc(N/N=C/c2cccc([N+](=O)[O-])c2)nc(-n2nc(C)cc2C)n1 -14.5%, COc1cccc(N2CCN(c3nc(C)c(C)c(=O)[nH]3)CC2)c1 -29.1%, O=C(Nc1ccon1)C12CC3CC(C1)CC(n1cnc([N+](=O)[O-])n1)(C3)C2 -18.8%, COC(=O)N(NC(=O)C(O)(c1ccccc1)c1ccccc1)c1ccc(C)cc1 -13%, COc1ccccc1C(=O)N1CCN(c2cccc(Cl)c2)CC1 33.8%, CN=C1SC(CC(=O)Nc2ccc(F)cc2F)C(=O)N1/N=C/c1ccc(OC(F)F)c(OC)c1 (stereo not given) -35.2%, O=C(NCc1ccccc1)c1cc[n+](CC(=O)c2cccs2)cc1 3.5%, COc1cc(/C=C2\SC(=S)NC2=O)ccc1OS(=O)(=O)c1ccccc1 4.1%, Cn1ncc2c(O/N=C(\N)c3ccc(C(F)(F)F)cc3)ncnc21 -5.2%, COCCn1c(=S)[nH]c2cc(C(=O)N3CCN(c4cccc(Cl)c4)CC3)ccc2c1=O 13.3%, Cc1ccc(NC(=O)CCn2cnc3cc(C)c(C)cc32)cc1 -8.2%, COc1ccc(Nc2nc3ccccc3nc2NS(=O)(=O)c2cccs2)cc1 39.2%

Reference: PubChem BioAssay AID1578 (Sanford-Burnham Center for Chemical Genomics, 2009)
